# Reference: PubChem BioAssay (Tox21)
# Inconclusive results are not listed. Unmarked numbers belong to inactive results. Calls of active or inactive are those of the source. Calls come from the whole dose curve; as a rule, active = well fitted cell-killing curve with a large enough effect in the repeat runs; inconclusive = weak or mixed curves, or effect the other way; inactive = flat fitted curve, though single readings scatter.
# Experiment: qHTS assay to identify small molecule antagonists of the constitutive androstane receptor (CAR) signaling pathway - cell viability counter screen (AID 1224837); note: nearly all actives have a fitted effect of over 45% in size
# Conditions: HepG2-CYP2B6-hCAR viability, CellTiter-Fluor, 23 h, co-treated with 50 nM CITCO; series mostly up to 92.4 µM; activity change, negative = cytotoxicity: at the top concentration
# Excerpt: National Center for Advancing Translational Sciences [NCATS]
# NIH Chemical Genomics Center [NCGC]
# U.S. Environmental Protection Agency [EPA]
# National Institutes of Environmental Health Sciences [NIEHS]
# National Toxicology Program [NTP]
# U.S. Food and Drug Administration [FDA]
# The constitutive androstane receptor (CAR) is a nuclear receptor which regulates multiple drug metabolizing enzymes (DMEs) and transporters. Activating CAR will generally increase the transcription and subsequent translation of CYP2B6 and CYP3A4. These two DMEs represent about 50% of the drug metabolizing potential in the body. When CAR is deactivated, the metabolizing potential in the body will decrease, subsequently increasing the toxicity in the body or lowering the therapeutic potential of a pro-drug. Recently, there have also been studies performed indicating CARs role in energy metabolism and cancer therapy. Therefore, inhibiting CARs activity could have a potential effect on diabetes and cancer. Identifying environmental toxins and compounds which modulate CAR, through the use of the Tox21 10K compound collection, will be an important step in determining the toxicity and potential therapeutic effects these factors will have on the human body. To differentiate true CAR antagonists from cytotoxic substances, the assay is multiplexed with a cell viability assay.
# Tox21 Assay Protocol Summary:
# A double-stable (hCAR and CYP2B6-2.2kb) transfected cell line, derived from human hepatoma (HepG2) cells, was utilized for the duration of the quantitative high-throughput screens. The HepG2-CYP2B6-hCAR cells were dispensed at 2500 cells/4 uL/well in 1536-well white solid bottom plates using a Multidrop Combi. After the assay plates were incubated at 37 C/5% CO2 for 4 hrs, 23 nL of compounds at 15 concentrations (from 5-48 columns) or positive control (from 1 to 4 columns) were transferred to the assay plates using a Pintool station. One uL of CITCO (final concentration = 50 nM) was added, using a Flying Reagent Dispenser, inside each well. After a 23 hr incubation period at 37 C/5% CO2, 1 uL of CellTiter-Fluor reagent was added into each well of the assay plates using a Flying Reagent Dispenser. The fluorescence intensity in the plates was then measured using a ViewLux plate reader.
# % is set by controls: 0 for no effect and ±100 for the full control effect; potency is the fitted concentration of half-maximal effect.
SMILES,"activity change, negative = cytotoxicity",Potency
CCCCN(CCCC)C(=S)[S-].CCCCN(CCCC)C(=S)[S-].[Ni+2],1.61% [at 42.5 µM],
CCC[CH2][Sn]([CH2]CCC)([CH2]CCC)[O][Sn]([CH2]CCC)([CH2]CCC)[CH2]CCC,,0.947 µM (active)
COP(=S)(OC)Oc1ccc([N+](=O)[O-])c(C)c1,1.41%,
COC(=O)/C=C(\C)OP(=O)(OC)OC,1.62%,
CCC(C)Br (stereo not given),0.527%,
CNN,12.7%,
c1ccc(N=NNc2ccccc2)cc1,-16.3%,
C#CC1(O)CCCCC1,7.21%,
CC(C)(C)c1ccc(OP(=O)(Oc2ccccc2)Oc2ccccc2)cc1,-0.621%,
CC(C)NCC(O)c1ccccc1Cl (stereo not given),1.77% [at 42.5 µM],
CCCCc1ccccc1,2.42%,
Oc1ccc2[nH]cc(CCCCN3CC=C(c4ccccc4)CC3)c2c1,-19.6% [at 42.5 µM],
CC(C)[C@@H](Nc1ccc(C(F)(F)F)cc1Cl)C(=O)OC(C#N)c1cccc(Oc2ccccc2)c1 (stereo not given in full),2.07%,
O=C(Cl)c1ccccc1F,13.2%,
COc1cnc(OC)n2nc(NS(=O)(=O)c3c(OCC(F)F)cccc3C(F)(F)F)nc12,2.19%,
N#CCCl,-6.58%,
Nc1nc(N)nc(Cl)n1,0.864%,
CCCCn1cc[n+](C)c1.[Cl][Fe-]([Cl])([Cl])[Cl],-0.696%,
CC(Cl)CCl (stereo not given),2.82%,
O=S(=O)(O)F,-3.37%,

SMILES,"activity change, negative = cytotoxicity",Potency
[Cl-].[Cl-].[Sn+2],4.49%,
CC(Cc1ccc(O)cc1)NCC(O)c1cc(O)cc(O)c1 (stereo not given),-6.94% [at 42.5 µM],
[O-][Cl+3]([O-])([O-])O,-12.6%,
CN(C)CCc1c[nH]c2ccccc12,-17.2%,
CC1CN1 (stereo not given),5.43%,
COP(=O)(OC)O/C(=C\Cl)c1cc(Cl)c(Cl)cc1Cl,-0.228%,
C=Cc1cccc(CCl)c1,8.3% [at 240 µM],
Nc1cc(Cl)ccc1Cl,4.5%,
CCNc1nc(NC(C)C(C)C)nc(SC)n1 (stereo not given),3.73%,
CCO/N=C(\CC)C1=C(O)CC(c2c(C)cc(C)cc2C)CC1=O (stereo not given),5.45%,
CCOP(=O)(OCC)Oc1cc(C)nc(C(C)C)n1,1.8%,
CC(=O)[O][Pb]([c]1ccccc1)([c]1ccccc1)[c]1ccccc1,,7.7 µM (active)
CC(=O)[O-].CC(=O)[O-].[Co+2],2.71%,
CC(=O)[O-].CC(=O)[O-].O.O.O.[Pb+2],-5.02%,
CCOC(=O)Cc1ccccc1,10.5%,
COc1ccc2c3c1O[C@H]1[C@H](O)CC[C@H]4[C@@H](C2)N(C)CC[C@@]341,-5.74%,
CCN(CC)CCc1c[nH]c2ccccc12,-14.3%,
Clc1cc(Cl)c(-c2cc(Cl)c(Cl)cc2Cl)cc1Cl,-1.65% [at 42.5 µM],
CC(Cc1ccccc1)N(C)Cc1ccco1 (stereo not given),-2.15% [at 42.5 µM],
Brc1ccc(Oc2ccc(Br)cc2Br)c(Br)c1,-6.92%,
